Measured values as given in PubChem BioAssay (NCI).
About 83,000 compounds went through this panel and 20% of them were active in at least one assay; those are over-represented in the sample as a whole.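 Results are percent growth after 48 hours of single-concentration exposure. 100 means growth as in untreated cells, lower positive values show inhibition; negative values down to -100 show cell death.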 Unmarked numbers belong to inactive results. The source made the active and inactive calls. The calls were made as follows: active = growth percent below 10; inactive = the rest.

Key:
Experiment in all cases: NCI-60 one-dose screen, 48 h (100 = growth as untreated, 0 = no growth, -100 = all killed)
Conditions in all cases: 10 µM unless noted
RPMI-8226 leukemia = system: RPMI-8226 leukemia
OVCAR-8 ovarian = system: OVCAR-8 ovarian
OVCAR-5 ovarian = system: OVCAR-5 ovarian
OVCAR-4 ovarian = system: OVCAR-4 ovarian
SK-OV-3 ovarian = system: SK-OV-3 ovarian
IGROV1 ovarian = system: IGROV1 ovarian
OVCAR-3 ovarian = system: OVCAR-3 ovarian
HS 578T breast = system: HS 578T breast
NCI/ADR-RES ovarian = system: NCI/ADR-RES ovarian
T-47D breast = system: T-47D breast

SMILES	growth (RPMI-8226 leukemia)	growth (OVCAR-8 ovarian) [%]	growth (OVCAR-5 ovarian) [%]	growth (OVCAR-4 ovarian) [%]	growth (SK-OV-3 ovarian) [%]	growth (IGROV1 ovarian)	growth (OVCAR-3 ovarian) [%]	growth (HS 578T breast) [%]	growth (NCI/ADR-RES ovarian) [%]	growth (T-47D breast)
Cc1c(C(N)=O)sc2nc(SCC(=O)Nc3ccc(Cl)cc3)n(-c3ccccc3)c(=O)c12	112%	118	93.9	101	105	20.6%	131	348	97.2	91.1%
O=C1c2ccccc2C(=O)c2c1cccc2-n1nnc2ccccc21	59.8%	102	105	97.5	119	82.9%	115	94.2	107	93.5%
CCCCCCC/C(=N\N=C(N)N)c1ccc(O)cc1	11%	60.4	58.3	36.2	46.8	33.6%	35.8	57.3	69.9	-31.6% (active)
O=C(Nc1ccc(OCc2nnc(-c3ccccc3)o2)c(F)c1)Nc1ccc(Cl)c(C(F)(F)F)c1	-21% (active)	24.5	64.5	26.8	52.4	36.3%	15.4	35.6	17.8	14.9%
O=C(Nc1ccc(Cl)cc1)Nc1ccc(Nc2nncc3ccccc23)cc1	8.62% (active)	18.2	85.6	11.1	38.2	39.7%	17.6	58.3	36.2	-6.32% (active)
O=C1CC(=O)N(c2ccccc2)O1	105%	103	92.9	110	98.4	99%	118	110	101	97.5%
Nc1nc(N)c([N+](=O)[O-])c(=O)[nH]1	97.4%	106	100	114	100	110%	108	100	101	92.2%
Cc1nc(N)[nH]c(=O)c1C	83.7%	105	98.3	111	99.4	9.58% (active)	121	183	91	83%
Nc1nc(SCc2ccccc2Cl)c(-c2ccccc2)c(SCc2ccccc2Cl)n1	81.8%	98.4	84.9	95.8	82.7	97.4%	101	93.4	90.7	58.4%
C/C(=N/N=C(N)N)c1ccc(N)cc1	190%	111	105	100	105	-12.3% (active)	93.1	73.3	103	94.7%
Cc1cc(C)c2c(c1)N1OC(C2)C[C@H]1/C=C/c1ccccc1 (stereo not given in full)	94.9%	102	99	81.8	116	82.3%	116	122	95.9	93.6%
Cc1cc2c(cc1C)Nc1sc(NC(=O)CN3CCN(C)CC3)nc1C(=O)N2	105%	103	105	108	99.6	112%	112	106	103	94.1%
CSc1nc2c(c(=O)n1C)C(c1ccccc1)C1=C(N2)/C(=C/c2ccccc2)CCC1 (stereo not given)	39.5%	63.7	113	68.3	107	47.2%	52.8	61	38.3	57%
COc1ccc(OC)c(NC(=O)c2cc3oc4ccccc4c3cc2O)c1	53.4%	86.7	103	91.4	81.1	56.1%	137	84.6	88.6	74.4%
